ChEMBL document CHEMBL3988442, “University of Dundee, Small-Polar-MMV Screening Library” (2021)
Screen size: about 48,000 compounds; about 13,000 (27%) showed an effect of 50% or more. Some of the results follow.

Tested on: Wolbachia pipientis
Experiment: Anti-Wolbachia Cell-Based Screen
Assay type: functional
Parameters: scale not given: in the data most compounds retested in dose-response had high values
Settings: 5 µM

Compound	Percent Effect [%]
Cc1nc(C)c(C(=O)N2CCCc3c(F)ccc(F)c32)o1	-4.238
COC(=O)CCNC(=O)c1cc(Br)c2c(c1)OCCO2	-24.52
CN(C)CC1CCCCN1C(=O)c1ccc(N2CCOCC2)cc1 (configuration not stated)	108.2
Cn1cnnc1SCC(=O)N1C[C@H]2CC[C@@H]1CN(Cc1cccnc1)C2	-4.246
CCCC(=O)N(CCN1CCOCC1)c1nc2c(OC)ccc(C)c2s1.Cl	15.71
Cc1cccc(C(=O)N(C)CC(=O)N2CCCC2)c1C	11.26
Cc1occc1C(=O)N1CCCC(c2nncn2C)C1 (configuration not stated)	118
CC(=O)Nc1ccc(S(=O)(=O)Nc2c(F)cccc2F)cc1	12.85
COc1ccc(CCNC(=O)N2CCCC(c3nncn3C)C2)cc1 (configuration not stated)	95.68
CCc1ccc(C(=O)N2CC[C@](C)(O)C(C)(C)C2)[nH]1	-18.68
CN(C)Cc1cnc(C2CCN(C(=O)c3cccc(Cl)c3)C2)[nH]1 (configuration not stated)	128.9
COc1c(CNC(c2ccc(F)cc2)c2nccn2C)c(C)nn1C (configuration not stated)	-17.53
COCC1CN(Cc2ccc(OC)cc2)S(=O)(=O)c2cnccc2O1 (configuration not stated)	99.8
O=C(C1CCC1)N1CCO[C@H]2[C@H](OCCCn3cccn3)CC[C@@H]21.O=C(O)C(F)(F)F	102.2
CC(C)c1cncnc1-c1cc(F)cc2c1OC(CN)C2 (configuration not stated)	-15.48
O=C(NCCN1CCCC1)Nc1cc(C(=O)N2CCOCC2)ccc1Cl	-2.741
COc1ccc2nnc(CCC(=O)Nc3nc4c(s3)CCC4)n2n1	122.5
CCc1ccc(CN2CCc3c(nnn3C)C2COC)cc1.O=C(O)C(F)(F)F (configuration not stated)	-3.58
CCNC(=O)[C@@H]1CCCN1[C@@H](C(=O)NC)c1ccccc1.Cl	1.454
CCN1CC(CN(C)c2cc(C)nc(N)n2)Oc2ccccc21 (configuration not stated)	10.5
Cc1ccc(N2CCCN(C(=O)c3cccc4c3ccn4C)CC2)nn1	-26.18
Cc1ccccc1CCNC(=O)C1CC(=O)N(CC(F)(F)F)C1 (configuration not stated)	1.737
Cc1cc(NC(=O)N2CCOCC2)nn1-c1cccc(Cl)c1	1.002
CCOc1ncccc1C(=O)Nc1c(C)cnn1CC1CC1	12.64
CC(=O)Nc1cccc2c1ccn2CC(=O)Nc1n[nH]c(CC(C)C)n1	102.1
N#Cc1cccc(C(=O)N2CCn3c(Cn4cncn4)cnc3C2)c1	83.01

Compound	Percent Effect [%]
COCCN1CCCC(O)(CN2CCN(c3cnccn3)CC2)C1=O (configuration not stated)	-3.22
Cc1cc(CNC(=O)COc2ccccc2F)c(C)o1	7.15
CN1CC(C)(C)CN(C(=O)CCc2ccccc2)CC1=O	83.23
CN(Cc1csc(-c2ccccc2)n1)C(=O)CCNS(C)(=O)=O	-10.81
Cc1c(Br)cccc1CSc1nnc(CO)n1C	11.11
COCCN(Cc1cccs1)C(=O)c1ccc(=O)n(C)c1	-19.51
Cc1occc1C(=O)Nc1ccnc(OC2CCOC2)c1 (configuration not stated)	30.35
CCc1nc(C2CCCN(c3nccc(C)n3)C2)no1 (configuration not stated)	-0.3429
CC(C)NC(=O)N1CCC(c2nnc3ccc(C(=O)N(C)C)cn23)C1 (configuration not stated)	2.89
O=C(N1CCOCC1)N1CCOC[C@H](Oc2ccc(C(F)(F)F)cc2)C1	-17.33
Cc1cccc(NC(=O)c2ccc(OCc3nnnn3C)cc2)n1	107.3
COc1ccc(F)cc1C(=O)N1CCCC(n2nc(C)nc2C)C1 (configuration not stated)	-10.5
Cc1ccc(S(=O)(=O)N2CCC(Oc3cccnn3)CC2)c(C)c1	-2.974
Cc1ccc([C@@H]2CN(S(=O)(=O)N(C)C)C[C@H]2N(C)C)cc1	0.6697
O=C(c1ccco1)N1CCC2(CC1)C(=O)Nc1ccccc12	-7.592
CCOCC1CN(C(=O)c2ccncn2)Cc2cnn(C)c21.O=C(O)C(F)(F)F (configuration not stated)	-8.665
c1ccc(C[C@H]2[C@H](N3CCOCC3)CCN2Cc2cccnc2)cc1	-10.76
Cc1occc1C(=O)N1CCO[C@H]2[C@H](Oc3cccnc3)CC[C@@H]21.O=C(O)C(F)(F)F	-18.12
c1cnnc(N2CCCC(NCc3nc(-c4cccs4)no3)C2)c1 (configuration not stated)	-0.05894
CCc1noc(CNc2cc3c(cc2Cl)OCCO3)n1	29.93
CCn1cc(-c2nccnc2C2CCCN(C(C)=O)C2)cn1 (configuration not stated)	156.7
CCn1nnc2c1C(COCC(=O)N(C)C)CN(Cc1ccco1)C2.O=C(O)C(F)(F)F (configuration not stated)	115
Cc1nc(C)n(CC2CCCN2CC(=O)N(C)Cc2ccc(C)o2)n1 (configuration not stated)	1.913
Cc1ccc(C(=O)NCCS(C)(=O)=O)c(=O)[nH]1	-10.31
CCC(O)CNc1ccc(-c2nc(CC(C)C)no2)cn1 (configuration not stated)	-5.208
CCc1ncc(C(=O)N(CCOC)Cc2ccccc2F)cn1	-19.66

Compound	Percent Effect [%]
CCN(CC1CCCO1)C(=O)Nc1cc(C)ccc1S(C)(=O)=O (configuration not stated)	111.7
Cc1ncc(C(=O)N2CC[C@@]3(O)CCN(C(=O)N(C)C)C[C@H]3C2)cn1	-6.772
CN1CC(NC(=O)CCCc2cc(Cl)sc2Cl)CCC1=O (configuration not stated)	-9.281
CN(C)CCNC(=O)c1noc2c1CN(C(=O)N(C)C)CC2	9.564
O=C(CC1COCCN1)NCCc1nc(-c2ccccn2)no1 (configuration not stated)	-14.35
CCN(Cc1ccco1)C(=O)C1=NN(c2ccccc2)C(=O)CN1	5.452
Cc1cc(N(C)Cc2ncc(-c3ccccc3C(=O)O)s2)ncn1	81.06
Cc1nc(CCCNC(=O)C2CC(=O)N(C3CC3)C2)sc1C (configuration not stated)	0.5008
NCc1cnn(-c2ccccc2C(=O)NCCCn2ccnc2)c1	-6.38
CC(C)OCc1ccc(CNC(=O)CC(F)(F)F)cc1	28.04
Cc1ccc(C(=O)NCCCNS(C)(=O)=O)cc1C	117.8
CN1CCN(c2ncccc2CNc2ncccc2C#N)CC1	1.331
N#CCSCCCN1CCN(C(=O)c2ccccc2F)CC1	105.1
CCc1noc(CN(CC)C(=O)c2ccc3ncsc3c2)n1	-4.547
CC(C)(C)OC(=O)N1CSC[C@@H]1C(=O)NCc1ccc(C#N)cc1	-6.965
CC(C)CC(NC(=O)CN(C)c1cnccn1)c1cccs1 (configuration not stated)	9.121
Cc1nc(CCC(N)=O)cc(C2CCCCN2S(C)(=O)=O)n1 (configuration not stated)	110.4
CCn1cc2c(n1)CN(Cc1ccc(C)o1)CC2COCC1CC1.O=C(O)C(F)(F)F (configuration not stated)	26.1
Cc1csc(N2CCN(C(=O)c3cc(Cl)c[nH]3)CC2)n1	-16.71
O=C(NCCN1CCCCC1)c1nc(-c2ccc3cc[nH]c3c2)no1	1.073
O=C(CN1CCOC(Cn2cccn2)C1)Nc1nncs1 (configuration not stated)	-3.509
CCN1C(=O)CC[C@]12CC[C@@H](NC(=O)c1cc(C)on1)CC2	-41.62
CC(C)CS(=O)(=O)CC(=O)NC(C)c1nnc2n1CCC2 (configuration not stated)	85.29
CSc1nc(C2CC2)nc(C)c1C(=O)NCc1ncc(C)o1	6.945
COCCC(=O)N1CCN(C)c2ncccc2C1	-0.6435
CN(Cc1ccno1)C(=O)c1cccc(CC2CCNCC2)c1	-13.23

Compound	Percent Effect [%]
CCC(=O)N1CCN(C(=O)c2ccc(COC)o2)[C@H]2CS(=O)(=O)C[C@H]21	2.835
Cc1cc2c(cc1C)OC(C(=O)NCCNC(=O)C1CCCC1)C2 (configuration not stated)	-3.964
Cc1ccc(F)cc1CC(=O)N1CC[C@@]2(O)CCNC[C@H]2C1	-17.57
COc1ccc(C(=O)N2CCCC(NC(=O)C(C)C)C2)c(O)c1 (configuration not stated)	103.8
O=C(c1cscn1)N1CCCC12CCCN(S(=O)(=O)c1ccccc1)C2 (configuration not stated)	-2.919
c1ccc(C2(NCC3CNc4ccnn4C3)CCC2)cc1 (configuration not stated)	81.61
CC(C)NC(=O)CN(C)C1CCN(c2ccc(Cl)cn2)CC1	-2.588
O=C(c1n[nH]c2c1CCC2)N1CCCC1c1nc(-c2ccccc2)no1 (configuration not stated)	8.692
Cc1nn(C)c(N(C)C)c1CNCc1cccnc1N1CCOCC1	75.62
CNC(=O)CCS(=O)(=O)Cc1nnnn1-c1ccccc1	7.116
NC(=O)CC1c2cccnc2C(=O)N1Cc1ccccc1 (configuration not stated)	97.87
O=C(c1cccc(CNS(=O)(=O)c2ccc(F)cc2)c1)N1CCCC1	130.7
Cc1cccc(CN2CCC3(CC2)COC(COCC2CC2)C3)n1 (configuration not stated)	102.1
CSc1[nH]nc(NC(=O)c2ccncc2)c1C#N	113.4
COc1ccc(Cc2nnc(SC)o2)cc1OC	-1.582
Cc1cc(NC(=O)CN2CCC(N3CCNC3=O)CC2)on1	131.4
COc1cc2c(nn1)CCN(Cc1nc(Cc3ccccc3)no1)C2	-1.36
CCS(=O)(=O)CC(C)N(C)C(=O)COc1ccccc1C#N (configuration not stated)	95.28
CN(C(=O)c1ccc(-n2ncc(C#N)c2N)cc1)C1CCCC1	106.6
CCc1nnsc1C(=O)NC(CC(C)C)C(=O)OC (configuration not stated)	-4.538
COc1ccc(CNC[C@@]2(COc3cccnc3)C[C@@H](O)[C@@H](O)C2)cc1.Cl	-5.616
CC(=O)N1CCC2(CC1)CC[C@@]1(C(=O)N(C)C)CN(S(C)(=O)=O)C[C@@H]21	-18.69
CSCC[C@H](N)C(=O)N1CC(Oc2ccccc2C)C1	-5.947
CN(CCS(=O)(=O)c1cc(Cl)ccc1Cl)CC(=O)Nc1cccc(F)c1	-24.13
